The values below come from PubChem BioAssay AID1508600 (Functional Genomics Laboratory (NCATS/FGL), 2020).

About 3,700 (7%) of roughly 53,000 sequences were called active. This is one part of a sample in which actives are shown more often than they occur.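 The calls were made as follows: active = gene knockdowns whose robust z-score for IL-1 alpha signal is at least 2 or at most -2, so actives lie on both sides; inactive = the rest.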

The nature of this assay: Components of the Cytosolic LPS Sensing Pathway: Gene Identification via Genome-wide siRNA Screen.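 Also: robust z of the log signal after scaling to non-targeting control siRNA wells of the plate.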 The settings on record: RAW264.7 macrophages, IL-1a HTRF, actives lie on both sides, screened at 100 nM (by protocol), cells primed 5 h with Pam3CSK4 first. Put shortly: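 Knockdown: 100 nM siRNA, 48h, RAW264.7. Stimulation: Pam3CSK4 5 h, then LipidA via TransIT-TKO 24 h. Output: supernatant IL-1a HTRF, negative-control-normalized, log robust z-score; viability by CellTiter-Glo.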
In general terms: In TR-FRET formats the signal depends on donor and acceptor labels being close together.
Take GGUGGUGGCAGAAAUGAAUTT against Dpep2: the z-score is -0.946 (inactive).

As for GCAAAGCCUUACCAUGUAATT against Ighg, the z-score is 1.33 (inactive). To CCAACUUCAAAACUAUCGUTT against Trp53bp1 belongs 2.19 (active).

Regarding GCAAAAAAUCACUUCGAGUTT against Mgat4a, the z-score is -0.377 (inactive).

As to GGUGUUAAGACUCAGCUCATT against Micall2, the z-score was -1.49 (inactive). Regarding CGGAAGAAUAAAAACCGGCTT against Meaf6, the z-score is 0.601 (inactive). For the sequence GGAUCUGAAGCUGAUUACATT against Clca2, the z-score is 2.47 (active). The figure for GGAGGAGUAUGUUAAGGCCTT against Myh6 is 0.193 (inactive); for CCACUACAACAACACUUAUTT against Keg1 it is 0.84 (inactive). The figure for GCCUGAGAAGAUAGACUGATT against Pigs is 0.114 (inactive).

As to GGCAGUGGAGCUGGACAAATT against Nkx2-5, the z-score is 2.45 (active). The figure for CCCUCAUACCGCUUAGAACTT against Tctex1d4 is -0.786 (inactive); for GCAACAUCCAGGCUUGCCUTT against Tmem107 it is -0.874 (inactive). The figure for GGACAUAGCAUCUUCACUUTT against Mpp3 is -1.31 (inactive); for GGUGUUCUGUAUCUUGUUCTT against Ndn it is 0.572 (inactive).

As for GGUAAAAAACCAAGAACAATT against Ednrb, the z-score is 2.17 (active).

With GGUGAUGCAAGAAGAAAUUTT against Aldh3a2, the z-score was 0.169 (inactive). To GGUUUUUGAUAAUUGCCAUTT against Gcsh belongs -1.98 (inactive). As to CCCACUUUGAAAAAGACUCTT against Mei4, the z-score was 2.5 (active). As for GGAUCUAAGGAAGUUUCUGTT against Gfpt2, the z-score was 0.594 (inactive). To GGUGCUUUAUUAGGUAUUCTT against Atp6v1g3 belongs -1.26 (inactive); to GGAAGUUGUUGGGAACUUCTT against Afmid, -0.401 (inactive). As for CCUGAUUGACGACAGUAAGTT against Mcrs1, the z-score is 0.519 (inactive). To GGACCACUUGUAGUAUUUGTT against Map7d1 belongs 0.593 (inactive). To GGAUGAGAGUCCACAGCAATT against Lpar3 belongs -1.26 (inactive). To GGAAAUUACCUUGAUGAUGTT against Anxa4 belongs -1.59 (inactive). Turning to CCAAGAUUCUCCUGAAUUATT against Plod2, the z-score was -0.183 (inactive). To GCCUGGAGACUACAUAUCCTT against Cdc20 belongs -2.09 (active); to GGAUUUAUCCCAAAAUCUATT against Tmem26, 0.42 (inactive). The figure for GGAUGUGUGUGUCUCCUCATT against Prr9 is -0.256 (inactive).

Turning to GGAUAUAGGUGUGAUCUAGTT against Mxra7, the z-score is 0.9 (inactive). The figure for GGUAGCAGUUGCUUUAAUATT against Siah2 is 2.65 (active); for ACUGUUUAAUCACUGUGGUTT against Olfr891 it is -0.994 (inactive); for GGGUAGGGCAGUCUACUUATT against F2r it is -0.407 (inactive). The figure for GGAAAGCACAUCCUCUUUGTT against Gpx6 is 1.02 (inactive); for GGUUUACAGCAUCAUUAAATT against Shmt1 it is 0.345 (inactive). The figure for CCCUCAGAUCUUUCAGUCUTT against Btbd16 is -1.01 (inactive); for GGCCUUCUAAAGCUGUGAUTT against 6330403K07Rik it is -2.7 (active). With GGCUUCAUUCUUGUCCUCCTT against Reg3b, the z-score was -0.105 (inactive). Regarding GCUACUGUGUCGGUCACAUTT against Olfr514, the z-score is 0.753 (inactive). The figure for GGAACGUAUACCUAUACCCTT against Huwe1 is -0.263 (inactive).

For the sequence GGAUGAUGUGAUGAAGAUCTT against Fgfr4, the z-score was -0.0955 (inactive). To CCUCUCAGUGGUUGAAAUGTT against Wdr5 belongs -2.46 (active); to GGAUACAAUCAUCGCCAUCTT against Olfr101, 1.3 (inactive). The figure for CCAUUUCUUUCAGUGGCUGTT against Olfr48 is -0.47 (inactive); for CCGUUUACCAACCAAGAAUTT against Tnfrsf17 it is 0.0608 (inactive); for GGUCAUAGCAUCUACGGCUTT against Gm4793 it is -0.11 (inactive). To GCAAGAUCCAGAACACUCATT against Adora1 belongs -0.781 (inactive); to GGAACUGAAAAACUCAACUTT against Evi2a, -3.13 (active).

With GGAAUUUUGCCAGCAAAUGTT against Edaradd, the z-score is 0.624 (inactive). To GGCUUUGGACUGUAUGACCTT against Ccdc159 belongs -0.923 (inactive). As for GCCACAUAAGGUUGUUCCCTT against Gamt, the z-score was 2.9 (active).

In the case of GGUUGAUUCUUAAAUUGUGTT against Slc6a5, the z-score is 0.331 (inactive).

In the case of GCAUAAGCGAAGAAGAAGUTT against Clk2, the z-score was 0.0795 (inactive). Take GCAAGACCCAAGAGUUACATT against Soat2: the z-score was -2.07 (active). For GGCAGCCAAGAGAUUGAAUTT against Suclg2, the z-score was 1.09 (inactive).

For the sequence “CCCUGUUACGAAGUUUAACTT against Slc17a7”, the z-score is -1.27 (inactive). Take GAUUGUGCCUUAUCUCUAATT against Vmn1r203: the z-score is 1.28 (inactive). Turning to “CCAGACAUUUGAUAGCCAUTT against Fam241a”, the z-score was -1.42 (inactive). Take CCUUAUAGCAUAAGCUUUATT against Olfr768: the z-score is 2.04 (active). To GGGACCUUUCCUGACCUAUTT against Ppdpf belongs -0.362 (inactive); to GGUUGAACUCAAAGUAAAGTT against Preb, -1.18 (inactive). The figure for GGACGAUUGCCAUAUGAACTT against Ice2 is -0.99 (inactive); for GGUGAUUGGUGUAAAAUCUTT against Gdi2 it is -1.15 (inactive). The figure for GGCAGUAAGGCUCCAAUCUTT against Tcp10a is -2.1 (active); for GCAAGAAGGUUAUUCUAUATT against Atxn3 it is 0.399 (inactive); for GGUGAACUUGAGGUCACACTT against Angpt4 it is 0.134 (inactive). Regarding CCGGAGCUUUAUUGACACGTT against Rbm19, the z-score is 1.15 (inactive).

Regarding GGAGGUCCAGGAUUUUAUATT against Styk1, the z-score is 1.12 (inactive).
